Among all 96,000 compounds or so, about 19,000 (20%) were called active. These entries were drawn from the full list. Unmarked numbers belong to inactive results.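 The calls were made as follows: active = blocking of liver enzyme CYP2C9 beyond about 50% at 5 µM (limit read from the data); inactive = the rest.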

In general, inhibition refers to the change of the read-out against control, counted positive when it falls.

The target in this assay is Cytochrome P450 2C9 (Homo sapiens) (UniProt P11712). The assay can be described thus: blockers of cytochrome P450 2C9 activity – biochemical, luminescence, ADME assay, primary screen (AID 777). The following applies: CYP2C9 Supersomes, luciferin-H conversion, at 5 µM, hits give high values.
Cytochrome P450 2C9 (Homo sapiens), sequence (P11712 whole entry, looked up): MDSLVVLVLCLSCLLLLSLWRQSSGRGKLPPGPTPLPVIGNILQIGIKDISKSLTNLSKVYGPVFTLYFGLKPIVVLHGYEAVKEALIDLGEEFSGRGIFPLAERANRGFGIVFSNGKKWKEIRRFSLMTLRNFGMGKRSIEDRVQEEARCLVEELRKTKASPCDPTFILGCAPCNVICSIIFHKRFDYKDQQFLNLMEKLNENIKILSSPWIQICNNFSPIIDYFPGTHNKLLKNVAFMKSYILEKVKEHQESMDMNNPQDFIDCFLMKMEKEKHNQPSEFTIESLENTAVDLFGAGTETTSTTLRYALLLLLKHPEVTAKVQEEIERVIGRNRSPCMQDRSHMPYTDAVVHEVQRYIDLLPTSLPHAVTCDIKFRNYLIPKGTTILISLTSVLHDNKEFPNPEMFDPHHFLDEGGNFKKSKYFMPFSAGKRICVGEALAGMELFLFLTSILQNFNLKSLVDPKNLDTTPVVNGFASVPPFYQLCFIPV
Turning to `Cc1cccc(NC(=O)c2ccc(OCC(=O)NCc3ccccc3)cc2)c1C`, the inhibition was -9.9%.
In the case of `N#CCSc1nc2ccccc2c(=O)n1-c1ccccc1` it was 30.4%; in that of `N#CC1=C(N)OC2=C(C(=O)CCC2)C1C1CC=CCC1` (centres undefined), 37.1%.
For `Clc1cccc(-c2nc3nc4ccccc4nc3n2Cc2ccco2)c1`, the inhibition was 52.8% (active).
With `O=C(CSc1nc2c(cnn2-c2ccc(F)cc2)c(=O)[nH]1)N1CCCCCC1`, the inhibition was 1.3%.
For `O=C(CS(=O)(=O)Cc1ccccc1)NCC1CCCO1` (centres undefined), the inhibition was -17.4%.
Regarding `Cc1ccc(-n2c(SCC(=O)Nc3ccc4c(c3)OCO4)nnc2-c2ccccn2)cc1`, the inhibition was 43%.
With `CCCCOC(=O)c1ccc(N2C(=O)CC(N3CCN(C/C=C/c4ccccc4)CC3)C2=O)cc1` (centres undefined), the inhibition was 60.1% (active).
In the case of `CCN(CC)S(=O)(=O)c1ccc(N2CCOCC2)c(C(=O)O)c1` it was 19.3%; in that of `Cc1ccccc1CSc1nnc(-c2ccccn2)n1N`, -28.8%; in that of `Cc1cc(C)c([N+](=O)[O-])cc1-c1ccc(/C=N/NC(=O)c2nonc2N)o1`, 22.2%.
The value for `Cc1cc([N+](=O)[O-])c(N2CCC[C@@H]2C(=O)O)c([N+](=O)[O-])c1` was 5.1%; that for `CC(C)c1cc(C(N)=O)c(NC(=O)c2cccc(COc3ccc(Br)cc3)c2)s1` was 56.1% (active).
The value for `COc1ccc(Cn2cccc(NC(=O)Nc3ccc(C#N)cc3)c2=O)cc1` was 14.3%; that for `CCC1(CC)Cc2ccccc2-c2nc3ccccc3c(=O)n21` was 19.3%.
With `CCCOc1ccc(NC(=O)C2CCCNC2=O)cc1` (centres undefined), the inhibition is 1.9%.
Take `CCOc1ccccc1NC(=O)C1CCN(S(=O)(=O)c2c(C)nn(C)c2C)CC1`: the inhibition was -30.6%.
On to `Cc1cc(Cl)c(S(=O)(=O)Nc2ccc3c(c2)OCCO3)cc1OCC(N)=O`, for which the inhibition was 19.9%.
Consider `CCc1ccc(Nc2ncc3c(n2)CC(c2ccco2)CC3=O)cc1` (centres undefined), for which the inhibition is 8.9%.
Regarding `CCC(C)(C(=O)NC1CCCC1)N(C(=O)CNC(C)=O)c1ccc(C)cc1` (centres undefined), the inhibition is 2.8%.
For the molecule `CCOC(=O)C1Sc2[nH]c(=O)sc2C(c2ccc(Cl)cc2)C1C(=O)OCC` (centres undefined), the inhibition is 5.6%.
With `Cc1ccc2nc(-c3ccccc3)cc(C(=O)O)c2c1`, the inhibition is 34.4%.
On to `COc1ccccc1CNC(=O)C1CCN(c2nc3ccccc3o2)CC1`, for which the inhibition was -3.9%.
Regarding `COc1ccc(NC(=O)Cn2c(-c3ccc(OC)cc3)cn(-c3ccc(C)cc3)c2=O)cc1`, the inhibition was 10%.
In the case of `COc1ccc(-c2noc(-c3ccc(C)cc3)n2)cc1` it was -13.8%.
Turning to `CC(=O)Nc1ccc(S(=O)(=O)Nc2cccc(NC(=O)C(C)(C)C)c2)cc1`, the inhibition is 59.2% (active).
The value for `Cn1c(=O)cc(SCC(=O)N2CCN(C(=O)c3ccco3)CC2)c2ccccc21` was -14%; that for `O=C(Nc1ccc2c(c1)CCC2)c1cccc(S(=O)(=O)N2CCN(c3ccc(F)cc3)CC2)c1` was 39.9%; that for `O=c1[nH]c(CCl)nc2cc(-c3ccc(Cl)cc3)sc12` was 17.9%.
Regarding `Cc1cccc(-n2ncc(C#N)c2-n2cccc2)c1`, the inhibition was 39.8%.
As for `O=C(CCN1C(=O)c2ccncc2C1=O)Nc1ccc2c(c1)OCCO2`, the inhibition is -3.9%.
Turning to `COC(=O)c1ccccc1Oc1c(F)c(F)nc(N2CCOCC2)c1F`, the inhibition was 45.2%.
Consider `COc1ccc(OCC(=O)N2CCOCC2)cc1`, for which the inhibition is 17.3%.
`CC(=O)c1ccc(OCCN2CCOCC2)cc1`: the inhibition was 9.9%.
For the molecule `CC(=O)Nc1ccccc1OC(=O)N1CCOCC1`, the inhibition is -0.1%.
With `CN(Cc1nc2ccccc2c(=O)[nH]1)Cc1cc(=O)oc2ccc3ccccc3c12`, the inhibition is 34.3%.
As for `Cn1c(CNc2nc(-c3ccccc3)cs2)nnc1SCC(=O)c1ccccc1`, the inhibition was 65.7% (active).
In the case of `O=C(NCc1ccco1)c1cnn2c(C(F)(F)F)cc(-c3ccco3)nc12`, the inhibition is 17.5%.
In the case of `COc1cccc(/C=N\Nc2nncc(-c3ccccc3)n2)c1` it was 5.6%; in that of `CN(C)c1ccc(/C=C2\NC(=S)N(Cc3ccccc3)C2=O)cc1`, 66.2% (active); in that of `COc1ccc(OC)c(NC(=O)CSc2nc(N)c(-c3ccccc3)c(=O)[nH]2)c1`, 29.2%.
The value for `O=C(CSc1nc2ccccc2[nH]1)c1cccs1` was 29.8%; that for `CCCCOc1ccc(C(=O)NCc2ccncc2)cc1` was 58.4% (active).
With `COc1ccc(C2=Nc3cc(C)ccc3OC2)cc1`, the inhibition is 19.1%.
The value for `CCOC(=O)c1c(CN2CCOCC2)n(-c2ccccc2)c2ccc(O)cc12` was 38.1%; that for `CC(=NCc1ccco1)C1=C(O)c2ccccc2C1=O` was 78.9% (active); that for `O=C(NCc1ccc(Cl)c(Cl)c1)c1cccnc1` was 14.6%.
With `CCc1nnc(NC(=O)CSc2nnc(COc3ccc(C#N)cc3)n2-c2ccccc2)s1`, the inhibition was 30.3%.
As to `O=C(CN1C(=O)CSc2ncccc21)N1CCOCC1`, the inhibition was 41.4%.
Take `Cc1cc(C(=O)OCC(=O)c2c(N)n(C)c(=O)n(C)c2=O)c(C)o1`: the inhibition was 15.9%.
In the case of `Cc1cc(C)c2c(-n3cccc3)c(C(=O)NNS(=O)(=O)c3ccc(F)cc3)sc2n1`, the inhibition was 98.1% (active).
In the case of `Cn1sc(NC(=O)c2ccccc2)nc1=O` it was 19.9%.
Regarding `Cc1cc(C)c2[nH]c(=O)c(C(c3nnnn3Cc3ccc4c(c3)OCO4)N3CCCC3)cc2c1` (centres undefined), the inhibition was 86.7% (active).
For `Cc1ccc(-c2noc(CCC(=O)Nc3ccccc3N3CCN(C)CC3)n2)cc1`, the inhibition was 48.1%.
On to `CCCCOC(=O)Cn1c(=O)n(CC(=O)OCCCC)c2cc(C)ccc21`, for which the inhibition is 60.8% (active).
The value for `Cc1ccsc1CNn1cnnc1SCc1ccccc1F` was 13.9%.
The value for `COC(=O)c1sccc1NC(=O)CSc1ccccc1NS(=O)(=O)c1cc(Cl)ccc1Cl` was 84.2% (active); that for `CC1(C)Cc2cccc(OCC(=O)Nc3nccs3)c2O1` was 31%.
With `Cc1cc(OC(=O)c2c(Cl)cccc2Cl)nc(C)n1`, the inhibition is 2.9%.
In the case of `CCOc1cc(N2CCOCC2)c(OCC)cc1NC(=O)COc1cccc2cccnc12` it was 0%; in that of `Clc1ccc2c(c1)C1=C(C(c3ccncc3)O2)C(c2ccc(Br)cc2)n2ncnc2N1` (centres undefined), 82% (active).
Regarding `CCOc1ccccc1NC(=O)Nc1cc(OC)ccc1OC`, the inhibition is 4.9%.
Turning to `Cc1ccc(CN2C(=O)CCC2C(=O)NCCCN2CCCCC2C)cc1` (centres undefined), the inhibition was 0%.
On to `CC(C)(C)c1cc(CN2CCN(CCC#N)CC2)cc(C(C)(C)C)c1O`, for which the inhibition is 4.9%.
